Among all 370,000 compounds or so, about 2,600 (0.7%) were called active. This excerpt belongs to a sample that is enriched for actives. A number with no mark means an inactive call.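 How the source made its calls: active means inhibition above a per-plate cutoff, mean inhibition of test wells between control levels plus 3 SD (cut at about 38% in these data); inactive means the rest.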
molecular target: COUP transcription factor 2 (Homo sapiens) (UniProt P24468); experiment: COUP-TFII reporter suppression in human cells – cell-based, luciferase reporter, HEK293T, luminescence, primary screen (AID 686940); conditions: HEK293T NGFI-A luciferase reporter, at 8.6 µM, active compounds read high;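 further: cells cotransfected with COUP-TFII expression vector driving the NGFI-A reporter; 0% = median of COUP-TF2 test wells and 100% = reporter-only cells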
Sequence (P24468 whole entry, looked up): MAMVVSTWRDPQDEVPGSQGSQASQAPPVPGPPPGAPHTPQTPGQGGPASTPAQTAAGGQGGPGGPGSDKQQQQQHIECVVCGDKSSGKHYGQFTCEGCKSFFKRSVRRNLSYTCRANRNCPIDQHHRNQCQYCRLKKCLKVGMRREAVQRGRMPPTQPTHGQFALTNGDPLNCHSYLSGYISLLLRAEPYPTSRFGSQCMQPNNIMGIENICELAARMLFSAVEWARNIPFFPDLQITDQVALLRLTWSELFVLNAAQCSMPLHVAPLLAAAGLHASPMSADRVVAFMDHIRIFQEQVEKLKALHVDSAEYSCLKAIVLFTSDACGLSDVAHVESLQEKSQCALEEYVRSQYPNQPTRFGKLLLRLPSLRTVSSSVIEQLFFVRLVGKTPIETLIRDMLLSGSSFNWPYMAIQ

Structure (SMILES)	inhibition
O=C(Nc1ccc(CSc2ccccc2)cc1)c1ccc(CN2CCOCC2)cc1	68.5% (active)
COc1cccc(Cn2cc(COC(=O)Nc3ccc(F)cc3)nn2)c1	-23.7%
COCc1ccc(C(=O)NC2CC(C)(C)Cc3c2cnn3-c2ccc(C)cc2)o1 (stereo not given)	-7.12%
CC(C)(C)c1ccc(Oc2ccc(N)cc2)cc1	100% (active)
Cc1ccc2nc(-c3ccccc3)c(CC3CCCCC3)n2c1	-52.4%
COc1ccc(CSc2nnc(SCC(=O)Nc3ccccc3C(F)(F)F)s2)cc1	-6.32%
Cc1ccc(S(=O)(=O)N2CCCCC2)cc1C(=O)N(C)CC(=O)Nc1cccc(F)c1	-3.43%
O=C(NCc1cccc(C(F)(F)F)c1)c1cccc(S(=O)(=O)N2CCN(Cc3ccccc3)CC2)c1	-3.7%
Cc1ccc(-c2nc(C3CCCN(S(=O)(=O)c4ccc(Br)s4)C3)no2)cc1 (stereo not given)	2.13%
Cc1ccccc1OCC(=O)Nc1ccc(N2CCN(C(=O)C(C)C)CC2)c(Cl)c1	40.9% (active)
O=C(Nc1ccc(S(=O)(=O)NCC2CCCO2)cc1)c1ccc(F)cc1 (stereo not given)	45.5% (active)
Cc1ccc(CSc2nnc(SCC(=O)NN=Cc3cc(Br)ccc3F)s2)cc1	-3.85%
CCN(CC)S(=O)(=O)c1ccc(N(C)CCc2ccc(OC)c(OC)c2)nc1	-0.82%
CCc1cc2c(NC3CCCC3)ncnc2s1	39.9% (active)
O=C1Nc2ccccc2OC1CC(=O)N1CCCCCCC1 (stereo not given)	18.8%
O=C(NC1CCC1)c1ccc(C#Cc2cccc(F)c2)c[n+]1[O-]	0.7%
O=C(CSc1nnc(-c2ccccn2)n1-c1ccccc1)Nc1ccc2cn[nH]c2c1	13.3%
O=C(Nc1nnc([C@H]2C[C@H](O)[C@@H](CO)O2)s1)c1cccc(Cl)c1	7.36%
Cc1nc(CNS(=O)(=O)c2ccc(Oc3ccccc3)cc2)cs1	50.2% (active)
CC(C)CNc1cccc2c1S(=O)(=O)N(Cc1cn(Cc3ccccc3C(F)(F)F)nn1)Cc1ccccc1O2	3.92%
O=C(CCC(=O)N1CCN(S(=O)(=O)c2ccc(Cl)cc2)CC1)NCc1cccc(C(F)(F)F)c1	53% (active)
Cc1ccc(NC(=O)C2CC(=O)N(c3ccc4c(c3)OCCO4)C2)cc1S(=O)(=O)N1CCCCCC1 (stereo not given)	42.3% (active)

Structure (SMILES)	inhibition
CN(c1ccc2nc3ccccc3c(=O)n2n1)C1CCCCC1	88.6% (active)
CN1CCN(c2ccc(NC(=O)c3ccc4c(c3)OCCO4)cc2Cl)CC1	-69.1%
COc1cc(C(=O)NCc2nnc(SCC(=O)Nc3nc4ccc(C)cc4s3)o2)cc(OC)c1OC	-8.42%
C=CCOc1ccc(C(=O)Nc2ccccc2C(=O)N2CCCC2)cc1	-20.6%
COc1ccc(CC(=O)Nc2nc(-c3ccc(F)c(F)c3)cs2)cc1OC	64.1% (active)
COCC(=O)N[C@@H]1C[C@@H]2O[C@@H](CO)CC[C@@H]2O[C@@H]1CCc1ccc(-c2ccccc2)cc1	1.52%
O=C(CN1CCCc2ccccc21)NCc1ccc(F)cc1	5.12%
CCOC(=O)[C@@]12CCC3=C1N(CCC3)C(=O)[C@H](CC(=O)N1CCN(C(=O)c3ccco3)CC1)C2	0.9%
O=[N+]([O-])c1ccc(N2CCN(c3ccc(F)cc3)CC2)cn1	-9.2%
COC(=O)C[C@@H]1CC[C@@H]2[C@@H](COc3ccc(NC(=O)Nc4ccc(F)c(F)c4)cc3C(=O)N2C)O1	4.71%
O=C(CSc1nnc(-c2ccccn2)n1-c1ccc(Cl)cc1)Nc1ccccc1-c1ccccc1	7.79%
Cc1ccc(Cn2cc(COC(=O)N(C)Cc3ccccc3)nn2)cc1	4.98%
Cc1ccc2nc(-c3ccc(Br)cc3)cn2c1	46.6% (active)
Cc1ccc(-c2nc(CSCC(=O)NC3CCN(Cc4ccccc4)CC3)c(C)o2)cc1	44.1% (active)
C#CCN([C@H](C(=O)OC)C(C)CC)S(=O)(=O)c1ccccc1Br (stereo not given in full)	-21.6%
CCOc1ccc(N(CC(=O)Nc2c(C)n(C)n(-c3ccccc3)c2=O)S(=O)(=O)c2ccc(Cl)s2)cc1	-10%
C[C@@H](NC(=O)c1ccccc1OCC(=O)Nc1ccc(I)cc1)C(=O)N(C)Cc1ccccc1	3.89%
COc1ccc(S(=O)(=O)N2CCCC(C(=O)N3CCN(C)CC3)C2)cc1C (stereo not given)	-0.76%
Cc1ccc(C2=CCN(C)C(=O)N2c2ccc(Cl)cc2)cc1	-1.56%
O=C(CSc1nc2ccccc2s1)NN=Cc1ccc(O)cc1O	-18.2%
CCC[C@H]1C(=O)CC[C@@]23CCCN2C(=O)CCC[C@@H]13	-13.2%
COc1ccc(CN2C(=O)N3Cc4cc(OC)ccc4C3CS2(=O)=O)cc1 (stereo not given)	-0.26%

Structure (SMILES)	inhibition
O=S1(=O)c2ccc(Br)cc2OC[C@@H](Cc2ccccc2)N1Cc1cn(Cc2ccco2)nn1	8.82%
Cn1c(CN2CCOCC2)nc2cc(NC(=O)c3ccc(Cl)cc3)ccc21	49.9% (active)
Cc1ccc(Cn2cc(CN3[C@@H](C)COc4cc(Br)ccc4S3(=O)=O)nn2)cc1	7.53%
CCOC(=O)C1(CCOc2ccccc2)CCN(Cc2cc(OC)cc(OC)c2)CC1	43.4% (active)
CCOC(=O)[C@]12CCCC=C1N(CCCOC)C(=O)[C@@H]2CC(=O)N1CCOCC1	13%
CCOC(=O)[C@]12CCCC3=C1N(CCC3)C(=O)[C@@H](CC(=O)NCC13CC4CC(CC(C4)C1)C3)C2	21.7%
Cn1c(CNC(=O)c2ccco2)nnc1SCC(=O)N1CCN(c2ccccc2)CC1	-5.83%
CCC(NC(=O)C1C2C=CC3(CN(Cc4ccccc4)C(=O)C13)O2)c1ccccc1 (stereo not given)	8.47%
CCC(c1ccc(NC(=O)OC(C)(C)C)cc1)c1cc(OC)cc(OC)c1 (stereo not given)	20%
COc1ccc(-n2c(COc3ccc(C)cc3)nnc2SCC(=O)Nc2ccc(Oc3ccccc3)cc2)cc1	9.67%
Cc1ccc(NC(=S)NNC(=O)CSc2nnc(SCc3ccccc3Cl)s2)cc1	9.26%
O=C(C1CCCN1S(=O)(=O)c1ccccc1)N1CCc2ccccc2C1 (stereo not given)	7.01%
COC[C@@H]1CCCN1c1ccc2c(c1)O[C@H](C)CCN(C1CC1)S2(=O)=O	-10.8%
CC(=O)OC12CCCN(C1)/C(=C/c1ccncc1)C2 (stereo not given)	3.99%
CSc1ccc(C=Nn2c(-c3ccc(F)cc3)n[nH]c2=S)cc1	-7.74%
CC(=O)C1(C(=O)Nc2nccs2)CC(c2ccccc2C(F)(F)F)=NO1 (stereo not given)	-12.3%
CCOC(=O)N1CCN(C(=O)C2CCN(Cc3ccc(OC)cc3OC)CC2)CC1	5.07%
CC(=O)N1CCCN(C2=Nc3ccccc3Sc3ccccc32)CC1	-4.52%
COc1ccccc1CNC(=O)CCn1c(=O)sc2ccccc21	4.05%
CCCNC(=O)c1ccccc1NC(=O)CSCc1ccc(OC)cc1	10.2%
O=C(NC1CCC1)c1ccc(C#CC2CC2)cn1	-23.3%
CC(=O)Nc1ccc(C(=O)Nc2cccc(S(=O)(=O)NC3=NCCC3)c2)cc1	-6.18%

Structure (SMILES)	inhibition
N#Cc1ccc(C2=CC(=O)C[C@H](c3ccc(Cl)cc3)C2)cc1	17.5%
CN1OC[C@@H]2CN(S(=O)(=O)c3cccc(C(F)(F)F)c3)[C@H](c3ccc(-c4cc5ccccc5o4)cc3)C[C@@H]21	44.1% (active)
Cc1ccc(S(=O)(=O)NCc2nc3ccccc3c(=O)n2N)cc1	0.39%
COc1ccc(-n2c(SCC(=O)Nc3ccc4cn[nH]c4c3)nnc2-c2cccnc2)cc1	9.8%
Cc1ccc(C)c(N2CCN(C(=O)Cn3ncn4cccc4c3=O)CC2)c1	10.1%
COc1cccc(/C=C2\CC3(OC(C)=O)CCCN2C3)c1 (stereo not given)	-14.3%
O=C(C1CCN(S(=O)(=O)c2cccs2)CC1)N1CCCCCC1	-11.4%
CC(=O)Nc1ccc(NC(=O)C2CCCN(S(=O)(=O)c3ccc(Cl)cc3)C2)cc1 (stereo not given)	-3.16%
COc1cc(/C=C/C(=O)n2cnc3ccccc32)cc(OC)c1OC	47.1% (active)
O=C(c1cc(C(=O)N2CCN(c3ccc(F)cc3)CC2)cc([N+](=O)[O-])c1)N1CCN(c2ccc(F)cc2)CC1	58.1% (active)
CC(=O)Nc1ccc(OC[C@@H](O)CN2CCC(C(O)(c3ccccc3)c3ccccc3)CC2)cc1	-20.7%
O=C(NCCc1c[nH]c2ccccc12)OCc1cn(-c2c(F)cccc2F)nn1	-1.45%
Cc1ccc(NC(=O)C(c2ccccc2)N2CCN(C(=O)c3ccco3)CC2)cc1 (stereo not given)	3.53%
O=C(NCC1CCCO1)c1ccc(S(=O)(=O)Nc2ccc(F)cc2)cc1 (stereo not given)	-7.6%
COc1ccc(S(=O)(=O)N2C[C@H]3CON(C)[C@H]3C[C@H]2c2cccc(Br)c2)cc1	10.7%
Cc1ccc(C(=O)N(Cc2ccccn2)CC2CCCO2)cc1 (stereo not given)	-9.77%
O=S(=O)(c1ccc2c(c1)OCCCO2)N1CCN(S(=O)(=O)c2c(F)cccc2F)CC1	9.89%
O=C(CNS(=O)(=O)c1ccccc1F)N1CCN(c2ccccn2)CC1	8.7%
O=C(OC12CCCN(C1)/C(=C/c1cccnc1)C2)C1CCCC1 (stereo not given)	0.25%

From PubChem BioAssay AID686940 (The Scripps Research Institute Molecular Screening Center, 2013)
